Reference: the supplement of paper PMC11417369
Whole data set: some 25,000 sequences, median “ln(normalized median fluorescence intensity)” near 6.7, cut for the highest 2% near 10. The full list was thinned out, with the highest values kept by preference.

test system: PfHDP1 homeodomain (GST-tagged); experiment: gcPBM binding intensity (ln(normalized median fluorescence intensity)); higher = stronger DNA binding
Outline: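 After 1 h on an Agilent 4 × 180k array of primer-extended double-stranded 36-bp intergenic genomic probes and negative controls, bound GST-tagged P. falciparum DNA-binding domains were detected with Alexa488 anti-GST antibody and scanned at 488 nm. The domains had been expressed in E. coli, and binding took place in 1× PBS with 1% milk, 0.2 mg/ml BSA, 0.5% salmon testes DNA and 0.03% Triton X-100. Binding intensity is the highest Masliner-normalised natural-log median intensity across replicate spots of either probe orientation.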

| Sequence | gcPBM binding intensity (ln) |
| --- | --- |
| TGCTTTTCTTTTTGCACACTTATGCATATATATATA [CACACA_site2583] | 10.8 |
| TTATCTCTACAAAGTGCACACACGTAAAAACATATA [CACACA_site3957] | 8.98 |
| GCCAATAAAGATGTGGTGCATTATATATATATATAT | 10.7 |
| TTATCACATTATTGCACACACATAAAGAAAAAAATA [CACACA_site2841] | 9.63 |
| CTATATATTTTTCATTGTACACAAATTAAAGAAAAA [XGTACX_site8385] | 6.61 |
| ATTACATTTTTAATGCGTACTAAAAATGTATATAAG [XGTACX_site6384] | 6.6 |
| CTACTTAATATTTGTACACACATATTTAACCTACTA [CACACA_site5725] | 7.02 |
| AAAATGAAGAAGTGCACACATATATATATTTATATA [CACACA_site507] | 9.11 |
| ATGTCTAATTTTGATGCACACTTTTGTGCAATTAAA [CACACA_site5589] | 11 |
| TTTCTATAATATATATGTACATATATAATATGTCGT [XGTACX_site3676] | 6.58 |
| ACACAAAAAATAAAAATATATATATATTATATATAT [CACACA_negctrl_site1489] | 7.32 |
| GTGTTTGAAAATAAAGCATGCAAATATATTTGAAAT [TGCATGCA_site386] | 7.23 |
| CTAATCGTGCACAACTGTACATTTGTCAAGGGCAAT [XGTACX_site8662] | 10.8 |
| ACAATTTTATTTAAAGTGCATGTAAAATTAAAACTT | 7.44 |
| ATAAAAAAATTAAATACATGCACATATACACATACA [TGCATGCA_site129] | 8.6 |
| TATGTGTGCAAAAACTGTACACATTAAAGGTATATA [XGTACX_site7627] | 10.3 |
| GGAATATATATACATACACACATATATATATATATA [CACACA_site1666] | 9.32 |
| ATAATACAAAATACATGTACAAATATTTTTCATATT [XGTACX_site1721] | 6.43 |
| AAAATTATAAATCTTGCACACAAAAAAAATAATAAA [CACACA_site8771] | 8.27 |
| TATTTATTGTGACACTTTTATTATTTTATGATAAAA [CACACA_negctrl_site37] | 6.6 |
| TAATATAATATATGCACACAAATATGTATATATGTG [CACACA_site2134] | 9.77 |
| GATATATAATATAATACACACATTTTATGAATGTAA [CACACA_site24] | 6.54 |
| TTTATATTAATTGATGTGCACTGAAATATTTGTCCA [GTGCAC_site9655] | 9.08 |

| Sequence | gcPBM binding intensity (ln) |
| --- | --- |
| TAATAATTATTGCACGCACACAAAAACCTATAGATT [CACACA_site2931] | 10.6 |
| AACAATTAGAACTTTGCACACTTCTATATATTTTGT [CACACA_site674] | 10.2 |
| TATGTGCACCCATATACACACACAAATACAATGATA [CACACA_site8295] | 10.7 |
| CAGGTGCACTATATTACACACGCTTCTTTTTTTTTA [CACACA_site2069] | 11 |
| TATATATTTTTATGCACACACAAAGAAAATTTTCCT [CACACA_site2863] | 10.8 |
| ACAGAATACATATACACACATACAAAAAAGTGCATA [CACACA_site987] | 7.81 |
| GCTAAACAATAGTTTGCACACAATTTAAATATATAT [CACACA_site193] | 10.3 |
| ATATATAGAATGTGTACACACATATGTATTTATATA [CACACA_site810] | 6.7 |
| AAATGTATACACATGGTGCGTAATATATTATATATA [GTGCAC_site9877] | 7.85 |
| TATATTAACAAAATGGTGCAATAATTTCTATATTGT [GTGCAC_site9430] | 10.4 |
| TTTTATCTTTTTTTATTTTAATGTATTATTTTTATG [XGTACX_negctrl_site24] | 6.61 |
| AATTTAATATAATGCACACATAAAAAAAAAATCAAA [CACACA_site1] | 9.95 |
| TTTATGTATTTTTATGCACACATGCGTGGCTTATAT [CACACA_site4374] | 10.4 |
| ATGAAAAAAAGACATGCATGTAAATATAAATTGCTT [TGCATGCA_site504] | 6.68 |
| AGAGGTAGAGAGAAAACATGCATAATGATTTTCATA [TGCATGCA_site958] | 6.1 |
| AAAAAACTATTATGTGCATGCACAAGTCAGGTAAAT [TGCATGCA_site791] | 11.3 |
| TTTAAGAATTAACGGGGTACAATTCTTAAATATATA [XGTACX_site669] | 6.33 |
| AAAATCTAATATAATGCACACATAAAAAAAAAATCA [CACACA_site8871] | 10.4 |
| AATATACAAAATAAATAAAATATATATATATATATA [CACACA_negctrl_site216] | 9.24 |
| GTTGAAAAAAAAAATGCACACGCATACATATAATAT [CACACA_site8117] | 9.09 |
| TTTTTTTTTTTTTGCACACACCATATTTATAGAAAT [CACACA_site5772] | 9.04 |
| ATATTGATACATCCAATACACACTACATATAATGAT [CACACA_site1874] | 6.82 |
